Bioassay records as filed in PubChem BioAssay.
In the library only some 2% were active in any assay of this set; here they are far more common.
Calb FLC – C. albicans growth inhibition with fluconazole, primary screen, CaCi-2 strain, Alamar Blue fluorescence. C. albicans CaCi-2 (fluconazole-resistant clinical isolate) + fluconazole, 48 h. growth inhibition, % (test concentration not listed). hit rate 0.57% among 300,000. AID 1979, 2009;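 active = growth inhibition above about 58% in most replicates, limit read from the data, passing the limit was not always enough; inconclusive = exactly half the replicates above a set limit; inactive = most replicates below a set limit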;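 note: all wells also contain fluconazole at 8 µg/ml as a sub-toxic cotreatment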
Shn3 3UTR inh – reduction of Shn3 3'UTR firefly luciferase signal, primary screen, Schnurri-3 inhibitor project, cell-based, Clone20 osteoblasts, set 2; Clone20 osteoblast Shn3 3'UTR firefly luciferase, 24 h; hit rate 0.52% among 360,000; AID 588674, 2011; inhibition, % at 12.5 µM;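 active = mean inhibition of at least 75% with every replicate also reaching 75%; inconclusive = mean inhibition at least 75% but some replicate below; inactive = mean inhibition below 75%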
697 NFkB inh – inhibitors of PMA/ionomycin-induced NF-kB reporter, 697 cells, primary screen, B-cell NF-kB inhibitor project, cell-based, luminescence, uHTS | 697 B-cell NF-kB luciferase reporter, 16 h | inhibition, % at 4 µM | hit rate 0.33% among 330,000; in the data active = inhibition above about 35%
Beta cell apopt – inhibitors of cytokine-induced beta cell apoptosis, primary screen, luminescence; hit rate 0.8% among 300,000; AID 435005, 2010; INS-1E cytokine-induced death, ATP luminescence, 48 h; percent of positive-control rescue, neutral wells zero; protection from apoptosis, % (test concentration not listed);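 active = Every replicate reaches about 75%, or at least half do and their mean reaches it too, limit read from the data; inconclusive = At least half of replicates reach the limit but their mean does not; inactive = Under half of replicates reach the limit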;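 note: higher means more ATP so stronger rescue from cytokine killing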
Jurkat NFkB inh – inhibitors of induced NF-kB luciferase reporter, primary screen, TCR NF-kB activation inhibitor project, cell-based, luminescence, uHTS; Jurkat, PMA/ionomycin-induced NF-kB luciferase reporter; inhibition, % at 4 µM; hit rate 0.53% among 330,000; AID 435003, 2010; in the data active = inhibition above about 50%
697 NFkB conf – PMA/ionomycin-induced NF-kB reporter inhibitors, 697 retest, confirmation, B-cell NF-kB inhibitor project, cell-based, luminescence, single concentration | inhibition, % at 4 µM | 697 B-cell NF-kB luciferase, 16 h | hit rate 35% among 2,000 | AID 449746, 2010 | shares compounds with 697 NFkB inh; in the data active = inhibition mostly above about 28%, no sharp cut-off; inactive = mostly below about 22%
Of the large screens only hits and unclear results are named; the others gave an inactive call (follow-up assays come after a bar, where shown).

O=C(Nc1ccc(F)cc1)c1nn(-c2ccccc2)c(=O)cc1Cl	none (no result: 697 NFkB inh, Beta cell apopt, Jurkat NFkB inh)
CN(C)S(=O)(=O)c1ccc(NC(=O)N2CCN(c3ccccc3)CC2)cc1	697 NFkB inh 46 | 697 NFkB conf 29
Cc1c(NC(=O)/C=C/c2cn(-c3ccccc3)nc2-c2ccccc2)c(=O)n(-c2ccccc2)n1C	697 NFkB inh 35 | 697 NFkB conf 28
COc1ccc2cc3cc(C(=O)NCCN4CCc5ccccc5C4)sc3nc2c1	none
CN(C)c1ccc(-c2ccnc3c2CC(C)(C(=O)Nc2ccc(Cl)c(C(F)(F)F)c2)O3)cc1 (stereo unspecified)	none (no result: Calb FLC, 697 NFkB inh, Beta cell apopt, Jurkat NFkB inh)
O=C(CCCN1C(=O)/C(=C/c2ccccc2Cl)SC1=S)Nc1ccccn1	697 NFkB inh 46 | 697 NFkB conf 68
CCCCn1c(N)c(N(CCOC)C(=O)COC(=O)CSc2cc(C)c3ccccc3n2)c(=O)[nH]c1=O	none
CC1(C(=O)NS(=O)(=O)c2cccc(OC(F)F)c2)CCN1C(=O)c1ccco1 (stereo unspecified)	none (no result: Calb FLC, 697 NFkB inh, Beta cell apopt, Jurkat NFkB inh)
Cc1ccc(NC(=O)c2nc[nH]c2C(=O)NCCCNC(=O)c2[nH]cnc2C(=O)Nc2ccc(C)cc2)cc1	697 NFkB inh 36.3 (no result: Calb FLC) | 697 NFkB conf inactive
CCOc1ccc(-c2c[n+]3c(n2-c2ccccc2)CCCCC3)cc1	Calb FLC inconclusive, Shn3 3UTR inh 91, 697 NFkB inh 60, Beta cell apopt 98 | 697 NFkB conf 54
CCN(CC(=O)Nc1c(F)cccc1F)C(=O)c1cc(S(=O)(=O)N(C)C)ccc1N1CCCC1	697 NFkB inh 38 | 697 NFkB conf 30
O=S(=O)(O)c1cc(Cl)cc(N=Nc2ccc(O)cc2O)c1O	none (no result: Calb FLC, 697 NFkB inh, Beta cell apopt, Jurkat NFkB inh)
CCOC(=O)c1[nH]c(C)c(C(=O)NCCc2ccc(OC)cc2)c1C	697 NFkB inh 35.7 | 697 NFkB conf inactive
CC(=O)/C(C#N)=C1\NC(=O)C(Cc2ccccc2)S1 (stereo unspecified)	none | 697 NFkB conf inactive
Cc1ccc2cc(NC(=O)c3cccc(F)c3)ccc2n1	none
CCOc1ccc(NC(=O)CN(C)C(=O)CCCc2nc3ccccc3c(=O)[nH]2)cc1OCC	none
CC(C)(C)c1ccc(C(=O)NCCOc2ccccc2)cc1	none | 697 NFkB conf inactive
Cc1ccc(/C=C2\SC(=S)N(CCCC(=O)NNC(=O)c3ccccc3O)C2=O)cc1	Shn3 3UTR inh 87.2, 697 NFkB inh 87.5 | 697 NFkB conf 76.2
O=C(Nc1nccs1)c1sc2cc(Cl)ccc2c1Cl	Calb FLC inconclusive
CC(C)C[C@@H](CN)NC(=O)c1nc[nH]c1C(=O)N[C@@H](CC(=O)O)C(=O)CNC[C@H](C)NC(=O)c1nc[nH]c1C(=O)N[C@@H](CC(=O)O)C(=O)O	none (no result: Calb FLC, 697 NFkB inh, Beta cell apopt, Jurkat NFkB inh)
O=C(CCC(=O)N1CCSc2ccccc21)NCCc1ccccc1	none
COc1ccc(CC(=O)NNC(=O)c2cc(C)oc2C)cc1OC	none
CCN1C(=O)c2cccc3c(NC(=O)c4cccc(N5C(=O)CCC5=O)c4)ccc1c23	697 NFkB inh 35.9 | 697 NFkB conf 40.2
CCOC(=O)N1CCN(C(=O)/C=C/c2ccc(C(C)(C)C)cc2)CC1	none
CC(=C\c1ccccc1)/C=C1/SC(=O)N(CCCC(=O)Nc2ccc(C(=O)O)cc2)C1=O	697 NFkB inh 74.7 | 697 NFkB conf 70.0
CCc1ccc(N(CC(=O)NC(C)C)C(=O)CCC(=O)Nc2nccs2)cc1	none
CCC(C)(C)c1ccc(OCCCC[n+]2ccccc2)c(C(C)(C)CC)c1	697 NFkB inh 78, Beta cell apopt 114 (no result: Calb FLC) | 697 NFkB conf 34
CC(=O)NC(CC(=O)NC(C)c1ccc(Cl)cc1Cl)c1ccccc1 (stereo unspecified)	none
COc1cc(=O)n(C)c2cc(N(C)C)ccc12	697 NFkB inh 36 | 697 NFkB conf inactive
Cc1cc(O)c(C(C)C)cc1NC(=O)Nc1ccc([N+](=O)[O-])cc1	none (no result: Calb FLC, 697 NFkB inh, Beta cell apopt, Jurkat NFkB inh)
O=C(CCc1nc2ccccc2c(=O)[nH]1)NNC(=O)COc1ccc(Br)cc1	none
COc1ccc(CCNC(=O)CCS(=O)(=O)Cc2ccccc2C)cc1OC	none (no result: Beta cell apopt)
N/C(=N\OC(=O)c1ccc(Cl)cc1Cl)c1cccnc1	none
Oc1ccc(Oc2ccc3c(C(F)(F)F)cc(C(F)(F)F)nc3n2)cc1	697 NFkB inh 46 | 697 NFkB conf inactive
O=C(Nc1ccc2c(c1)OCO2)C(=O)c1c[nH]c2ccccc12	none
CCCN=C(C)c1c(-c2ccccc2)[nH]n(-c2nc3ccccc3s2)c1=O	none
O=C(c1ccc(NC2=NC3CS(=O)(=O)CC3S2)cc1)N(CCO)Cc1ccccc1 (stereo unspecified)	none
CC(NC(=O)C1CCC(CNc2c(N3CCCCC3)c(=O)c2=O)CC1)c1ccccc1 (stereo unspecified)	697 NFkB inh 36 | 697 NFkB conf inactive
CC(=O)c1csc(COc2ccc(Cl)cc2)n1	none | 697 NFkB conf inactive
Cc1cc(Cl)c(S(=O)(=O)N2CCCC2)cc1OCC(=O)NC1CCCCC1	none
CCC(CC)C(=O)Oc1c(C(=O)N(C)C)cccc1-c1ccccc1	none (no result: Calb FLC, 697 NFkB inh, Beta cell apopt, Jurkat NFkB inh)
N=c1c(C(=O)NC2CCCC2)cc2c(=O)n3ccccc3nc2n1CCCN1CCOCC1	none
COCCNC(=O)C1(C)CCCN(C(=O)Cc2ccc3ccccc3c2)C1 (stereo unspecified)	none (no result: Calb FLC, 697 NFkB inh, Beta cell apopt, Jurkat NFkB inh)
CC(=O)Oc1ccccc1/C=C/c1ccc2ccccc2[n+]1C	none
CCN(CC(=O)Nc1ccccc1C(F)(F)F)C(=O)c1cc(S(=O)(=O)N(C)C)ccc1N1CCCC1	none
Cc1ccc(C(=O)NC(=S)Nc2ccc(-c3cc4ccccc4oc3=O)cc2)c(C)c1	697 NFkB inh 36 | 697 NFkB conf inactive
CCCN1C(=O)c2ccccc2NC1c1ccc(OC)cc1O (stereo unspecified)	none | 697 NFkB conf inactive
CCO[C@H]1OC(C(=O)NCc2nc3ccccc3[nH]2)=C[C@@H](c2ccccc2)[C@@H]1CCCO	none
CCN(CC)CCNc1nc2c(c(=O)[nH]c(=O)n2C)n1CC(O)COc1ccc(Cl)cc1Cl (stereo unspecified)	none
COc1ccc(-n2c(C(C)(C)C)csc2=Nc2c(C)n(C)n(-c3ccccc3)c2=O)cc1	none
COc1ccc(-c2csc(Nc3cccc(C)n3)n2)cc1C	none (no result: 697 NFkB inh, Jurkat NFkB inh)
CCc1sc(C(=O)Nc2ncccc2O)cc1C	none
COC(=O)Nc1nc(-c2ccccc2)c(C(=O)c2ccc(Cl)cc2)s1	none
Cc1ccc(NC(=O)c2ccc3c(c2)N(CC(=O)NC(C)C)C(=O)C(C)(C)O3)cc1	none
Cc1ccc2sc(NC(=O)CSc3nc(C)cc(C)c3C#N)nc2c1	none
N/C(=N\OC(=O)c1ccc(Cl)cc1Cl)c1ccc(Cl)cc1	none | 697 NFkB conf inactive
CN(CC(=O)Nc1ccc(Cl)cc1)CC(=O)Nc1sc2c(c1C(N)=O)CCC2	none (no result: Calb FLC, 697 NFkB inh, Beta cell apopt, Jurkat NFkB inh)
CC(=O)c1coc2c1cc(O)c1ccccc12	none
O=C(Oc1ccnc2cc(Cl)ccc12)N1CCCCCC1	697 NFkB inh 38 | 697 NFkB conf inactive
